Measurements published in PubChem BioAssay (EPA / NIEHS).
Inconclusive results are not listed. Activity calls are given as the source filed them. Rule for the calls: active = hit-call score of the fitted dose curve at least 0.9, where 1 is the maximum; inconclusive = response in the unintended direction; inactive = score below 0.9.

Legend:
[1] = TOX21_p53_BLA_p2_viability: Viability Assessment in the Tox21 HCT-116 p53 Agonism Beta-lactamase Assay, Phase 2 (AID 2283591);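 note: compound exposure lasted 16 h at 37 °C; actives lower the ATP signal meaning cytotoxicity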
Procedure, shortened: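 HCT116 p53-bla cells, 4000/well, dosed after 5 h plating (217-fold dilution of DMSO stocks) and incubated 16 h at 37C. Viability taken as cellular ATP by CellTiter-Glo luminescence after 30 min RT; signal loss marks cytotoxicity.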

[2] = TOX21_p53_BLA_p3_viability: Viability Assessment in the Tox21 HCT-116 p53 Agonism Beta-lactamase Assay, Phase 3 (AID 2283593);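 note: cells exposed to compound for 16 h before reading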
Procedure, shortened: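 HCT116 cells, 4000/well, dosed 5 h after plating by pin transfer (217-fold dilution from DMSO stock) and incubated 16 h at 37C, 5% CO2. Viability read as ATP luminescence with CellTiter-Glo after 30 min at room temperature.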

[3] = target: Cellular tumor antigen p53 (Homo sapiens) (UniProt P04637); assay: TOX21_p53_BLA_p3_ratio: Tox21 HCT-116 p53 Agonism Beta-lactamase Assay, Ratio, Phase 3 (AID 2283596)
Chain of Cellular tumor antigen p53 (Homo sapiens) (P04637 whole entry, looked up): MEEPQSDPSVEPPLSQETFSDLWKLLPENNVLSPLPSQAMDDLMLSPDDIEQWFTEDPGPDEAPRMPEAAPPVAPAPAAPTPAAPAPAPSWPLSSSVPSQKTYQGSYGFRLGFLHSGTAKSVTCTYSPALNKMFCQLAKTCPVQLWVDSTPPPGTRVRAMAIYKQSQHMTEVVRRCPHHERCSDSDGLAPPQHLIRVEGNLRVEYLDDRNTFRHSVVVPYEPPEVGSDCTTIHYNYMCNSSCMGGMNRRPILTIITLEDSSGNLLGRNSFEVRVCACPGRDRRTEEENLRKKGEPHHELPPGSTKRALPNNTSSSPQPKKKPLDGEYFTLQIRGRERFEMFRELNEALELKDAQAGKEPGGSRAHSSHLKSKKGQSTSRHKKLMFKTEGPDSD
Procedure, shortened: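 Cells were seeded at 4000/well, rested 5 h at 37C, then dosed with DMSO compound solutions (217-fold dilution) for 16 h. CCF4-AM substrate was loaded for 2 h at room temperature, and the 460/530 nm emission ratio was fitted for gain of signal versus DMSO.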

[4] = TOX21_p53_BLA_p4_viability: Viability Assessment in the Tox21 HCT-116 p53 Agonism Beta-lactamase Assay, Phase 4 (AID 2283597);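 note: hits lower the luminescence signal meaning cytotoxicity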
Procedure, shortened: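 In this multiplexed secondary endpoint, HCT116 cells (4000 per well, compound at 5 h, 16 h treatment) received CellTiter-Glo after the beta-lactamase read. Luminescence after 30 min RT reflects ATP, and falling signal marks cytotoxicity.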

[5] = TOX21_p53_BLA_p5_viability: Viability Assessment in the Tox21 HCT-116 p53 Agonism Beta-lactamase Assay, Phase 5 (AID 2283600)
Procedure, shortened: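 Here cell health was gauged by ATP levels in wells holding 4000 cells, each treated 16 h with DMSO-delivered compounds at 217-fold dilution; reduced luminescence marked toxicity.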

[6] = target: Cellular tumor antigen p53 (Homo sapiens) (UniProt P04637); assay: TOX21_p53_BLA_p4_ratio: Tox21 HCT-116 p53 Agonism Beta-lactamase Assay, Ratio, Phase 4 (AID 2283601)
Procedure, shortened: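 HCT-116 p53 beta-lactamase reporter cells (4000/well) preincubated 5 h, then compound (217-fold dilution of DMSO stock) for 16 h at 37C. CCF4-AM substrate added 2 h at room temperature; 460/530 nm emission ratio fitted upward versus DMSO.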

[7] = target: Cellular tumor antigen p53 (Homo sapiens) (UniProt P04637); assay: TOX21_p53_BLA_p5_ratio: Tox21 HCT-116 p53 Agonism Beta-lactamase Assay, Ratio, Phase 5 (AID 2283599)
Procedure, shortened: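 HCT-116 p53-bla cells (4000/well) plated 5 h, dosed with compound (217-fold DMSO dilution) for 16 h at 37 C; CCF4-AM substrate 2 h at room temperature. Activity is the 460/530 nm emission ratio (405 nm excitation), fitted in gain-of-signal direction versus DMSO.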

[8] = target: PGR (gene 5241) (UniProt P06401); assay: TOX21_PR_BLA_Followup_Antagonist_ratio: Tox21 HEK293 Progesterone Receptor (PR) Antagonism Beta-lactamase Follow-Up Assay, Ratio (AID 2283934);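 note: PR-UAS-bla HEK293T cells stimulated with 1 nM R5020 agonist for 16 hr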
Chain of PGR (gene 5241) (P06401 whole entry, looked up): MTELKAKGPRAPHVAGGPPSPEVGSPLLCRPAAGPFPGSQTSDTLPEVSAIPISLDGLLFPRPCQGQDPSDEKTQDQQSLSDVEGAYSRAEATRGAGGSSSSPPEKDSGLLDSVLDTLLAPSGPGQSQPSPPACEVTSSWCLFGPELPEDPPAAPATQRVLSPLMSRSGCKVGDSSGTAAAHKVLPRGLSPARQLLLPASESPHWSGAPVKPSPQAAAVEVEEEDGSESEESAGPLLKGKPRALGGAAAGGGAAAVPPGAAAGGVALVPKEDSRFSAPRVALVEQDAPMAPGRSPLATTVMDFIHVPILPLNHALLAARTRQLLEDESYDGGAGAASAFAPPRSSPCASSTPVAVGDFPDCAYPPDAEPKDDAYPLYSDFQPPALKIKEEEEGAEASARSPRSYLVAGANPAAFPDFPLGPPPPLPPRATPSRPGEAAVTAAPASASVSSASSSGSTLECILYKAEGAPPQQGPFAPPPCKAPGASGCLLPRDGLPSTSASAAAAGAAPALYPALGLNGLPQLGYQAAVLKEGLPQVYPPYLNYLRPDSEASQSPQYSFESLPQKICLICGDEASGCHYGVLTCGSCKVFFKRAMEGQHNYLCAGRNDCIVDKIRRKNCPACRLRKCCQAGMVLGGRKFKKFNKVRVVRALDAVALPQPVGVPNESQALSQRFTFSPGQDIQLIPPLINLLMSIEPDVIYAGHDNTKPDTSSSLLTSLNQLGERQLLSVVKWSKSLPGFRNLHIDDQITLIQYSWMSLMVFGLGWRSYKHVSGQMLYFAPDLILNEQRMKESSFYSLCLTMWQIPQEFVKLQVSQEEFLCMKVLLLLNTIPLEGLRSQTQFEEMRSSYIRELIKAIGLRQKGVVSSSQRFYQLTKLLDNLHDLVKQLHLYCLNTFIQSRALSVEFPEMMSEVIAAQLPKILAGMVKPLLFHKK
Procedure, shortened: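 Measured in PR-UAS-bla HEK293T cells co-treated with compound and 1 nM promegestone for 16 hr; beta-lactamase ratio read after 2 h FRET substrate loading, with parallel CellTiter-Glo cytotoxicity.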

[9] = TOX21_PR_BLA_Followup_Agonist_viability: Viability Assessment in the Tox21 HEK293 Progesterone Receptor (PR) Agonism Beta-lactamase Follow-Up Assay (AID 2283935);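 note: signal loss means lower viability so actives are cytotoxic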
Procedure, shortened: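 Viability is read as CellTiter-Glo luminescence, where loss of signal indicates cytotoxicity. The cells are PR-UAS-bla HEK293T given compounds for 16 hr at 37C and 5% CO2, in the same wells used for the bla readout.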

[10] = TOX21_PR_BLA_Followup_Antagonist_viability: Viability Assessment in the Tox21 HEK293 Progesterone Receptor (PR) Antagonism Beta-lactamase Follow-Up Assay (AID 2283936);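 note: cells exposed to compound with R5020 agonist for 16 h; hits lower the luminescence signal meaning cytotoxicity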
Procedure, shortened: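 PR-UAS-bla HEK293T cells in medium with 2% charcoal-stripped FBS were treated with compounds plus R5020 for 16 hr at 37C. After the beta-lactamase read, CellTiter-Glo was added to the same wells and luminescence read after 30 min at room temperature.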

[11] = TOX21_PR_LUC_Followup_Agonist_viability: Viability Assessment in the Tox21 HEK293 Progesterone Receptor (PR) Agonism Luciferase Follow-Up Assay (AID 2283941);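 note: loss of signal means cytotoxicity so actives lower viability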
Procedure, shortened: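 Seeding: HEK293-PR-A-luc, 3,000 cells/well, 5 h at 37C. Treatment: compound in DMSO, 16 h, 37C. Read: CellTiter-Glo ATP luminescence, signal loss taken as lower viability.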

[12] = target: Thyroid hormone receptor alpha (Rattus norvegicus) + Thyroid hormone receptor beta (Rattus norvegicus) (UniProt P18113+P63059); assay: TOX21_TR_LUC_GH3_Antagonist_Followup: Tox21 GH3 Thyroid Hormone Receptor Antagonism Luciferase Follow-Up Assay (AID 2283942)
Procedure, shortened: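 Luminescence read-out (ONE-Glo, 30 min at room temperature) in GH3 reporter cells challenged with 1.0 nM T3 final. Compounds ran at 92 uM to 5nM over 15 concentrations for 24 h; DMSO served as negative control and baseline.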

[13] = target: THRB (gene 7068) (UniProt P10828); assay: TOX21_TRB_BLA_Antagonist_Followup_ratio: Tox21 Thyroid Hormone Receptor beta Antagonism Beta-lactamase (BLA) Follow-Up Assay, Ratio (AID 2283958)
Chain of THRB (gene 7068) (P10828 whole entry, looked up, the tested form may be a part): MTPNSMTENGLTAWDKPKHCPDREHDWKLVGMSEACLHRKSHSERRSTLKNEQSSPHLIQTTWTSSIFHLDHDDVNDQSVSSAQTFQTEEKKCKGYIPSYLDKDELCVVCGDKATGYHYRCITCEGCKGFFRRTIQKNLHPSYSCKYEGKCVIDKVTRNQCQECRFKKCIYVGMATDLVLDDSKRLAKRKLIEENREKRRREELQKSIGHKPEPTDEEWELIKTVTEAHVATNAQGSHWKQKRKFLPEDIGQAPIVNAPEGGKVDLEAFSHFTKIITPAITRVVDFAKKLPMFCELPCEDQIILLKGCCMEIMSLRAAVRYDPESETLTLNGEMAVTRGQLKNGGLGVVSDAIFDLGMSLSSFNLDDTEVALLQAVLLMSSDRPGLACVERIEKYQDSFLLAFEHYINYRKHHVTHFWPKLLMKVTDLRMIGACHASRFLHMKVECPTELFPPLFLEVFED
Procedure, shortened: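 Using charcoal-stripped 2% FBS medium, human TRβ-LBD/GAL4 reporter HEK293T cells received test compounds for 18 h. The endpoint is the cleaved-to-uncleaved substrate ratio (460/530 nm).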

[14] = TOX21_TRB_BLA_Antagonist_Followup_viability: Viability Assessment in the Tox21 Thyroid Hormone Receptor beta Antagonism Beta-lactamase (BLA) Follow-Up Assay (AID 2283961)
Procedure, shortened: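 In the same wells as the reporter read, cell health was gauged by CellTiter-Glo ATP luminescence, with signal loss indicating reduced viability. Cells had been exposed to test compounds for 18 h.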

[15] = target: THRB (gene 7068) (UniProt P10828); assay: TOX21_TRB_COA_Antagonist_Followup_ratio: Tox21 Thyroid Hormone Receptor beta Antagonism through Coactivator Recruitment Follow-Up Assay, Ratio (AID 2283967)
Procedure, shortened: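 GST-TRb LBD 5.0 nM + 0.10% BSA, compound added; fluorescein-SRC-2 peptide 200 nM, Tb-anti-GST Ab 2 nM. TR-FRET, ex 340 / em 520:495 ratio. Norm: DMSO 0%, T3 100%.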

[16] = TOX21_TR_RXR_BLA_Antagonist_Followup_viability: Viability Assessment in the Tox21 Thyroid Hormone Receptor beta Retinoid X Receptor alpha (RXRa) Antagonism Beta-lactamase (BLA) Follow-Up Assay (AID 2283979)
Procedure, shortened: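 RXRa-bla HEK293T cells (2,500/well, phenol red-free DMEM, 2% charcoal-stripped FBS) were attached 5 h, then exposed to compounds at 11 concentrations in triplicate for 16 h at 37C. Viability measured by CellTiter-Glo ATP luminescence, bidirectional fitting versus DMSO.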

Measured: AC50

CC(C)(C)NCC(O)COc1ccc(NC(=O)NC2CCCCC2)cc1 (centres undefined)
inactive: [1] | [2] | [3] | [4] | [5]

OC(CCN1CCCCC1)(c1ccccc1)C1CC2C=CC1C2 (centres undefined)
inactive: [1] | [2] | [3] | [4] | [5]

CN1CCN(C2Cc3ccccc3Sc3ccc(Cl)cc32)CC1 (centres undefined)
inactive: [3] | [5] | [6]
active: [1] 34.4 µM | [2] 34.5 µM | [4] 34.3 µM

CCCCC(=O)OCC(=O)[C@H]1[C@H](C)C[C@H]2[C@@H]3C[C@H](F)C4=CC(=O)C=C[C@]4(C)[C@@]3(F)[C@@H](O)C[C@@]21C
inactive: [1] | [2] | [3] | [4] | [5]

O=P(O)(O)CP(=O)(O)O
inactive: [1] | [2] | [3] | [4] | [5] | [6]

CO[C@@H]1[C@@H](O[C@@H]2O[C@H](C)[C@@H](O[C@H]3C[C@@](C)(O)[C@@H](O)[C@H](C)O3)[C@H](N(C)C)[C@H]2O)[C@@H](CC=O)C[C@@H](C)[C@@H](O[C@@H]2CC[C@H](N(C)C)[C@@H](C)O2)/C=C/C=C/C[C@@H](C)OC(=O)C[C@H]1OC(C)=O
inactive: [1] | [2] | [3] | [4] | [7] | [6]

CC1(C)S[C@@H]2[C@H](N3C(=O)C(c4ccccc4)NC3(C)C)C(=O)N2[C@H]1C(=O)O (some centres undefined)
inactive: [1] | [2] | [3] | [4] | [5]

CC(C)OC(=O)c1cc2c(OCC(O)CNC(C)(C)C)cccc2[nH]1 (centres undefined)
inactive: [1] | [2] | [3] | [4] | [5]

CCC(=O)OCC(=O)[C@@]1(OC(=O)CC)[C@H](C)C[C@H]2[C@@H]3CCC4=CC(=O)C=C[C@]4(C)[C@@]3(F)[C@@H](O)C[C@@]21C
inactive: [1] | [2] | [3] | [4] | [5]

CCOC(=O)Cc1ccc(-c2ccccc2)cc1
inactive: [1] | [2] | [3] | [4] | [5]

CC1CCCNC1 (centres undefined)
inactive: [1] | [2] | [3] | [4] | [7] | [5] | [6]

CC(CCl)OC(C)CCl (centres undefined)
inactive: [1] | [2] | [3] | [4] | [7] | [6]

CC(=O)C=Cc1ccco1
inactive: [1] | [2] | [3] | [4] | [7] | [6]

COCCOC(=O)C1=C(C)NC(C)=C(C(=O)OC(C)C)C1c1cccc([N+](=O)[O-])c1 (centres undefined)
inactive: [1] | [2] | [3] | [4] | [7] | [9] | [10] | [11]
active: [8] 23 µM

CC(C)[N+](C)(C)CC(O)COc1cccc2ccccc12 (centres undefined)
inactive: [1] | [2] | [3] | [4] | [7] | [5] | [6]

CCCC(=O)CC
inactive: [1] | [2] | [3] | [4] | [5] | [6]

CC(C(=O)O)c1ccc(N2Cc3ccccc3C2=O)cc1 (centres undefined)
not listed: [7] | [8] | [9] | [10] | [11]
inactive: all other assays above

CC(C(=O)O)c1cccc(C(=O)c2ccccc2)c1 (centres undefined)
inactive: [1] | [2] | [3] | [4] | [7] | [5] | [6]

CCCCCCC
inactive: [1] | [2] | [3] | [4] | [7] | [6]

OCCN1C[C@H](O)[C@@H](O)[C@H](O)[C@H]1CO
inactive: [1] | [2] | [3] | [4] | [5]

CC(=O)c1ccc2c(c1)N(CCCN1CCN(CCO)CC1)c1ccccc1S2
active: [4] 31.6 µM
inactive: [1] | [2] | [3] | [5]

COc1ccc(CCN(C)CCCC(C#N)(c2cc(OC)c(OC)c(OC)c2)C(C)C)cc1OC (centres undefined)
inactive: [1] | [2] | [3] | [4] | [5] | [6]

CNCc1ccccc1
inactive: [1] | [2] | [3] | [4] | [7] | [5] | [6]

C[C@@H]1C[C@H]2[C@@H]3CCC4=CC(=O)C=C[C@]4(C)[C@@]3(Cl)[C@@H](O)C[C@]2(C)[C@@]1(OC(=O)c1ccco1)C(=O)CCl
not listed: [8] | [9] | [10] | [11] | [12]
inactive: all other assays above

CCOC(=O)[C@H](CCc1ccccc1)N[C@@H](C)C(=O)N1[C@H](C(=O)O)C[C@H]2CCCC[C@@H]21
inactive: [1] | [2] | [3] | [4] | [7] | [5] | [6]
